The values below come from ChEMBL document CHEMBL2218924, “A broad activity screen in support of a chemogenomic map for kinase signalling research and drug discovery” (Biochem J, 2013).

Assay [1] concerns the target Fibroblast growth factor receptor 1 (Homo sapiens) (UniProt P11362). The following applies: at 1 µM.
Assay [2] shares this target. The settings on record: at 10 µM.
The target in assay [3] is Fibroblast growth factor receptor 2 (Homo sapiens) (UniProt P21802). The following applies: at 1 µM.
For assay [4] the target is unchanged. The settings on record: at 10 µM.
For assay [5], the target named is Fibroblast growth factor receptor 3 (Homo sapiens) (UniProt P22607). The settings on record: at 1 µM.
Fibroblast growth factor receptor 3 (Homo sapiens), sequence (P22607 23-806 limits assumed): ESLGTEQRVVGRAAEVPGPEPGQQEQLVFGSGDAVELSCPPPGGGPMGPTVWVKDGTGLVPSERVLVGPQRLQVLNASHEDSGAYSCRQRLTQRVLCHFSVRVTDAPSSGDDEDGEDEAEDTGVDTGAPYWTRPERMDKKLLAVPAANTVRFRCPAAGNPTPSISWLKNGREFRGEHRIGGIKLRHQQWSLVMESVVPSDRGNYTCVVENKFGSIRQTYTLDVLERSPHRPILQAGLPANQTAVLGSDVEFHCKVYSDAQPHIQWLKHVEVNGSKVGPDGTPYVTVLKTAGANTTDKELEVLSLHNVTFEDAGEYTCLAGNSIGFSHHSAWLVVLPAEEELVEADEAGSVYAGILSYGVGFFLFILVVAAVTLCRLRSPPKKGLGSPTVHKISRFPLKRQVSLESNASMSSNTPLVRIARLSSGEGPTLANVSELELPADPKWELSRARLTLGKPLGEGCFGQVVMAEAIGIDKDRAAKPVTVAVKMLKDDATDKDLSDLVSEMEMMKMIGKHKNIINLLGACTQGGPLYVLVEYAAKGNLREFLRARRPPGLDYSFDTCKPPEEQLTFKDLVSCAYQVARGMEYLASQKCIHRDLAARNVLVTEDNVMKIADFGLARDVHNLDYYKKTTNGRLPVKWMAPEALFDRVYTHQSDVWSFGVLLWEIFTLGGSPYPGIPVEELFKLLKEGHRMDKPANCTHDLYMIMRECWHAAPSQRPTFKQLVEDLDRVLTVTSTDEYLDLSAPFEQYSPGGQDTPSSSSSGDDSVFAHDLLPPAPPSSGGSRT
The target is the same in assay [6]. The following applies: at 10 µM.
For assay [7], the target named is Fibroblast growth factor receptor 4 (Homo sapiens) (UniProt P22455). The settings on record: at 1 µM.
In assay [8] the target is Tyrosine-protein kinase Fer (Homo sapiens) (UniProt P16591). The following applies: at 1 µM.
The target is the same in assay [9]. The settings on record: at 10 µM.
The target of assay [10] is Tyrosine-protein kinase Fes/Fps (Homo sapiens) (UniProt P07332). The settings on record: at 1 µM.
For assay [11] the target is unchanged. The following applies: at 10 µM.
Assay [12] deals with Tyrosine-protein kinase Fgr (Homo sapiens) (UniProt P09769). The settings on record: at 10 µM.
Tyrosine-protein kinase Fgr (Homo sapiens), sequence (P09769 2-529 limits assumed): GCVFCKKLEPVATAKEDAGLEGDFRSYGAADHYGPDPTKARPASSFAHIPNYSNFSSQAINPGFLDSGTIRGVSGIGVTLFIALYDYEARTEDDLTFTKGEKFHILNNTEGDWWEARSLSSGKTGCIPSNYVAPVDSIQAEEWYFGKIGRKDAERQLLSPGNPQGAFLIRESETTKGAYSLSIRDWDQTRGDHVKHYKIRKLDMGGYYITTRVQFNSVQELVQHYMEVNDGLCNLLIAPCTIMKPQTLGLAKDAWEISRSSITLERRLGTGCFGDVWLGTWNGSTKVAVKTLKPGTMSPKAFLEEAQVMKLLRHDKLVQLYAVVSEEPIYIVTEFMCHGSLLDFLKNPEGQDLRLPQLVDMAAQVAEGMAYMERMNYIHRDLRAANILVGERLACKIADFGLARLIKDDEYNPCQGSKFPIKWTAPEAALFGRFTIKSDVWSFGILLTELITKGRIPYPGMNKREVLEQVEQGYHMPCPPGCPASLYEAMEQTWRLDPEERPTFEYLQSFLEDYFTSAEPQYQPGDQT
Assay [13] has as its target Vascular endothelial growth factor receptor 1 (Homo sapiens) (UniProt P17948). The settings on record: at 1 µM.
Assay [14] has the same target. The following applies: at 10 µM.
Assay [15] deals with Receptor-type tyrosine-protein kinase FLT3 (Homo sapiens) (UniProt P36888). The settings on record: at 1 µM.
Assay [16] shares this target. The following applies: at 10 µM.
Assay [17] has as its target Vascular endothelial growth factor receptor 3 (Homo sapiens) (UniProt P35916). The following applies: at 1 µM.
For assay [18], the target named is Tyrosine-protein kinase Fgr (Homo sapiens) (UniProt P09769). The following applies: at 1 µM.
Assay [19] has as its target Focal adhesion kinase 1 (Homo sapiens) (UniProt Q05397). The settings on record: at 10 µM.
The target of assay [20] is Fibroblast growth factor receptor 4 (Homo sapiens) (UniProt P22455). The settings on record: at 10 µM.

Vascular endothelial growth factor receptor 1 (Homo sapiens), sequence (P17948 whole entry): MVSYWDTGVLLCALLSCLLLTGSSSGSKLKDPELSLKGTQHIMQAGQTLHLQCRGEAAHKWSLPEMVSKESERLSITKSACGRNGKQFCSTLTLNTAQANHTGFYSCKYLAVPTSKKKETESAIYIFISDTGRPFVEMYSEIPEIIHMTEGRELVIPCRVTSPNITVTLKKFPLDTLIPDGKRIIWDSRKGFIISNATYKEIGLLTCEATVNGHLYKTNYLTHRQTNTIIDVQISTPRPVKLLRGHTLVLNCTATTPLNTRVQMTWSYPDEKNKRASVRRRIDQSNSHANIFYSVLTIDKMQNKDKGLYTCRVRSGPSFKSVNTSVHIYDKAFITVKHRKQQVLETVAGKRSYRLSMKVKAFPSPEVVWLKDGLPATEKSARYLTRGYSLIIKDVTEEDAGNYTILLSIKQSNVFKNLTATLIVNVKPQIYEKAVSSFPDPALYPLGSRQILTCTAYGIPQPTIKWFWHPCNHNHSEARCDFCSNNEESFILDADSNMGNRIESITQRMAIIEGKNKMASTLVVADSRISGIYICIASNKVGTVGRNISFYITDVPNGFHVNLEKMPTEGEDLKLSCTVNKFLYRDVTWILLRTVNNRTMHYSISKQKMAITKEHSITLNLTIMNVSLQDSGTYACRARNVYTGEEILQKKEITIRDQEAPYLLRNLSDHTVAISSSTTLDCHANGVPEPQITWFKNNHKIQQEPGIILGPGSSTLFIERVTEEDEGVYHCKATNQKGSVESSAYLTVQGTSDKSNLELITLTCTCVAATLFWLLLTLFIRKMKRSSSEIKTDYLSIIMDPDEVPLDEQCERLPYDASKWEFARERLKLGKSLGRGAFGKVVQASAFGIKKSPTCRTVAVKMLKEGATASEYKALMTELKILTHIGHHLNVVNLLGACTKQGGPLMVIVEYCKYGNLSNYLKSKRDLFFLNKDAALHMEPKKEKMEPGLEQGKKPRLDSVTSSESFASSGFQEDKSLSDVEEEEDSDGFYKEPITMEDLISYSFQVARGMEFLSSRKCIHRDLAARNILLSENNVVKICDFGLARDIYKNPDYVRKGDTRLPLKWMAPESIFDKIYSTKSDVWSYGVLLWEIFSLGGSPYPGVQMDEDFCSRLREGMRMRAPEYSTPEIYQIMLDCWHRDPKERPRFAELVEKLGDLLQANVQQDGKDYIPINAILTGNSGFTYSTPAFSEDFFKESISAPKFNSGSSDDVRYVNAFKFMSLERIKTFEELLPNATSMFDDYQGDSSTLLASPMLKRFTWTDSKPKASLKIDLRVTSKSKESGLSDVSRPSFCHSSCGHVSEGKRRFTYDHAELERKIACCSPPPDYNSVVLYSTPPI
Vascular endothelial growth factor receptor 3 (Homo sapiens), sequence (P35916 whole entry): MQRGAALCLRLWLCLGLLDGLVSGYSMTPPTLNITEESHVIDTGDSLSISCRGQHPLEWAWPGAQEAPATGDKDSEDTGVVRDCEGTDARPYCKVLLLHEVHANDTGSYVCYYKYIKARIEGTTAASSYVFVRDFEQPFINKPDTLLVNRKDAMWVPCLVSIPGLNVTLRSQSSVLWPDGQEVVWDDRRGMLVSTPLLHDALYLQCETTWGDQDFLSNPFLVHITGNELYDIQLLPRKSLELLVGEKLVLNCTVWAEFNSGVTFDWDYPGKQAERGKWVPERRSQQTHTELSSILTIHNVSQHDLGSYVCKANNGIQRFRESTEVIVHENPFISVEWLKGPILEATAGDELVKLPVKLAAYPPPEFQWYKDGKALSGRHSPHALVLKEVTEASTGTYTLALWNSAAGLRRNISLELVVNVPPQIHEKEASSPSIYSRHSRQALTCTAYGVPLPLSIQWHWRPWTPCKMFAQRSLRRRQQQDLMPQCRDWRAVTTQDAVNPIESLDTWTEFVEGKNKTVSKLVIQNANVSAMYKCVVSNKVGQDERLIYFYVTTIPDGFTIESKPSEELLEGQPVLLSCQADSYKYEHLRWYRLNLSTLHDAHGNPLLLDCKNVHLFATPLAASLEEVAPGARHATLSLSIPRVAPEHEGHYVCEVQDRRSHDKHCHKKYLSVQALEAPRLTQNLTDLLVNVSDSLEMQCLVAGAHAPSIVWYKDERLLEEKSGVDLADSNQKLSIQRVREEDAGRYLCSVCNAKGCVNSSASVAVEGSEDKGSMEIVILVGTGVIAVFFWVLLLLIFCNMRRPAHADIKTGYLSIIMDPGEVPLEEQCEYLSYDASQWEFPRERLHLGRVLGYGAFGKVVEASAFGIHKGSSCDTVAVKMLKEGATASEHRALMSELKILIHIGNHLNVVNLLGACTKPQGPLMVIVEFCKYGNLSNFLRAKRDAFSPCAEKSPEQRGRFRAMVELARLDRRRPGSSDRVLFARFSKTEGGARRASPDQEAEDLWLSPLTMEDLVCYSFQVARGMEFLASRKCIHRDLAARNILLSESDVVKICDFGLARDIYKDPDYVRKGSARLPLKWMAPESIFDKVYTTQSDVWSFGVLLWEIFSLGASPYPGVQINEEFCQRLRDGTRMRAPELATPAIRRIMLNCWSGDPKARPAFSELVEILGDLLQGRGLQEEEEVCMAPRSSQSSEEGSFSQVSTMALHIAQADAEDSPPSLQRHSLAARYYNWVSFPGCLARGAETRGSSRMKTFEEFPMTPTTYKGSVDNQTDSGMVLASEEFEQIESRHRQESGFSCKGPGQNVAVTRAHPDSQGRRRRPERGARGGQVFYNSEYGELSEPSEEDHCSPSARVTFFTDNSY
Fibroblast growth factor receptor 1 (Homo sapiens), sequence (P11362 22-822 limits assumed): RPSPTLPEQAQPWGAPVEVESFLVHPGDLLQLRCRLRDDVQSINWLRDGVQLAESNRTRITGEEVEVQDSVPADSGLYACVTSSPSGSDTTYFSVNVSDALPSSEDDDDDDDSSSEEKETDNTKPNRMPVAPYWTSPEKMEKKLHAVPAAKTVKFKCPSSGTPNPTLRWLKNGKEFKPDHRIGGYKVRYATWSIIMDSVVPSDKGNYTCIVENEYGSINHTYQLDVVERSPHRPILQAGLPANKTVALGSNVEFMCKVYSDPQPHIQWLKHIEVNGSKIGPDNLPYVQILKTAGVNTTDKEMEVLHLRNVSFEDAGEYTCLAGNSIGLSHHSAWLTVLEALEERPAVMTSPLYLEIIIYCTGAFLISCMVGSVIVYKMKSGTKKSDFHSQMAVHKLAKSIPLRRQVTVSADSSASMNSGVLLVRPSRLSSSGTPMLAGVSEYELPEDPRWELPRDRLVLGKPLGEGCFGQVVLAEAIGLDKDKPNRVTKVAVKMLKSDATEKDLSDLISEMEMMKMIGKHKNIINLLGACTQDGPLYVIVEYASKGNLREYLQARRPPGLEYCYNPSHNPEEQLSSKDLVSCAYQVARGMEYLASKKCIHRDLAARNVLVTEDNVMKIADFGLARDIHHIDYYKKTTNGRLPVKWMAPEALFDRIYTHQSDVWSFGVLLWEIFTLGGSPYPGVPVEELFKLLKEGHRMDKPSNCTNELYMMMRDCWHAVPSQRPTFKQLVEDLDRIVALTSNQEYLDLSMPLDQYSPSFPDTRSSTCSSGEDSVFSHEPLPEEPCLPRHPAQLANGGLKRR

As for `COc1ccc2c(c1)c(C1=C(c3c[nH]c4ccccc34)C(=O)NC1=O)cn2CCCN(C)C`, the residual activity in [1] came out at 38%; in assay [2], 3%; in assay [3], 72%; in assay [4], 18%; in assay [5], 63%; in assay [6], 13%. Further, the residual activity is 120% in assay [7]; 102% in [8]; 58% in assay [9]; 96% in assay [10]; 26% in assay [11]; 33% in assay [12]. Further, the residual activity in assay [13] was 2%; in [14], 0%; in assay [15], 21%; in assay [16], 0%; in assay [17], 2%.
For `CCOc1nc(NC(=O)Cc2cc(OC)ccc2OC)cc(N)c1C#N`, the residual activity in [3] was 100%.
For `COc1ccc(COc2ccc(Cc3cnc(N)nc3N)cc2OC)cc1`, the residual activity in assay [1] is 112%; in assay [3], 112%; in [4] it was 76%; in assay [7] it was 131%.
In the case of `N#Cc1c(NC(=O)c2cccc3ccccc23)sc2c1CCCC2`, the residual activity in [1] came out at 128%; in assay [2], 88%; in [8], 89%; in assay [9], 97%; in assay [11], 95%; in assay [18], 99%. Besides, the residual activity was determined as 135% in [12], 77% in assay [16] and 92% in [17].
`O=C(O)/C=C/c1cc(Br)c(Br)c(Br)c1Br`: the residual activity came out at 98% in [19]; 94% in [4]; 103% in [5]; 99% in [6]; 96% in [20]; 97% in assay [8]. The residual activity in assay [9] stood at 107%; in assay [10] it was 97%; in [11] it was 74%; in [18] it was 104%; in assay [12], 103%; in assay [13], 92%. In addition, the residual activity was 67% in assay [14], 72% in assay [15], 27% in assay [16] and 79% in assay [17].
As for `COc1ccc(-c2cnc3c(-c4ccsc4)cnn3c2)cc1`, the residual activity in [5] was determined as 93%; in assay [6], 124%; in [9], 98%; in assay [11] it was 82%; in assay [13] it was 33%; in [14], 48%. Also, the residual activity is 53% in [15], 19% in assay [16] and 21% in assay [17].
As for `O=C1Nc2ccccc2/C1=C\c1c(Cl)[nH]c2ccccc12`, the residual activity was found to be 85% in assay [19]; 119% in [3]; 79% in assay [4]; 67% in assay [9]; 99% in [10]; 78% in assay [11]. In addition, the residual activity in assay [12] is 64%; in [14], 38%; in assay [16] it was 55%; in assay [17], 64%.
As to `N#C/C(=C1/Nc2ccccc2S1)c1ccnc(NCCc2cccnc2)n1`, the residual activity in [19] amounted to 60%; in assay [3], 100%; in [4] it was 45%; in assay [7] it was 117%; in assay [20], 67%; in assay [8] it was 89%. Also, the residual activity in [9] came out at 60%; in assay [10], 96%; in [11], 73%; in assay [18], 81%; in assay [12] it was 44%; in [13], 78%. The figures for the residual activity in assay [14] and in assay [17] were 33% and 68%, respectively.
On to `Nc1nc(Nc2ccc(S(N)(=O)=O)cc2)nn1C(=O)c1c(F)cccc1F`, for which the residual activity was 52% in [19]; 36% in assay [3]; 7% in assay [4]; 29% in [5]; 4% in [6]; 99% in assay [7]. In addition, the residual activity in [20] turned out to be 66%; in assay [8], 101%; in assay [9], 55%; in assay [18], 63%; in assay [12], 20%; in [13], 18%. Moreover, the residual activity in assay [14] came to 2%; in [16], 5%; in assay [17], 1%.
With `COc1ccc(Cl)cc1NC(=O)Nc1cc(C)nc2ccccc12`, the residual activity amounted to 64% in [19]; 94% in assay [11]; 99% in assay [18]; 82% in [12]; 96% in [13]; 91% in assay [14].
For `CCCC(=O)Oc1ccc2[nH]c(C(=O)c3cc4ccccc4[nH]3)cc2c1`, the residual activity in assay [19] is 79%; in assay [3] it was 97%; in [4], 108%; in assay [7] it was 125%; in assay [20] it was 86%; in assay [8] it was 107%. Moreover, the residual activity turned out to be 98% in [9]; 104% in assay [10]; 81% in assay [11]; 97% in assay [18]; 82% in assay [12]; 83% in assay [13]. Also, the residual activity came to 86% in assay [14], 73% in assay [15], 50% in assay [16] and 73% in assay [17].
Regarding `CSc1nc(-c2ccc(F)cc2)c(-c2ccnc(NC(C)c3ccccc3)c2)[nH]1` (stereo unspecified), the residual activity in assay [1] amounted to 126%; in [2] it was 53%; in assay [3], 87%; in [4] it was 68%; in assay [6], 78%; in assay [20] it was 78%. Further, the residual activity in assay [10] came out at 102%; in assay [11] it was 87%; in [18], 84%; in assay [12], 71%; in assay [14], 80%; in [15], 86%. Moreover, the values for the residual activity in assay [16] and in [17] were 83% and 97%, respectively.
Consider `O=c1cc(N2CCOCC2)oc2c(-c3ccccc3)cccc12`, for which the residual activity in [2] worked out at 81%; in assay [5], 101%; in assay [6], 73%; in assay [20] it was 70%; in [8] it was 101%.
As to `CN([C@@H](Cc1ccc(OS(=O)(=O)c2cccc3cnccc23)cc1)C(=O)N1CCN(c2ccccc2)CC1)S(=O)(=O)c1cccc2cnccc12`, the results for the residual activity in assay [2], in [6] and in assay [16] were 58%, 58% and 76%, respectively.
For `O=C1NC(=O)C(c2cn(CCCO)c3ncccc23)=C1c1cnccn1`, the residual activity in assay [1] amounted to 80%; in assay [2], 68%; in assay [3], 91%; in assay [4], 81%; in [8], 89%; in assay [9], 94%. In addition, the residual activity was determined as 95% in assay [18]; 97% in assay [12]; 41% in assay [13]; 46% in assay [14]; 57% in assay [15]; 51% in assay [16]. The residual activity in assay [17] amounted to 28%.
As to `Nc1ncnc2[nH]nc(Nc3ccc(F)cc3)c12`, the residual activity was determined as 91% in assay [3]; 60% in [4]; 113% in assay [5]; 98% in [7]; 98% in [8]; 99% in assay [9]. The residual activity amounted to 98% in assay [10]; 56% in [18]; 18% in assay [12]; 35% in assay [14]; 114% in [15]; 94% in assay [16]. Also, the residual activity in assay [17] is 80%.
Take `O=C(Nc1nc2ccccc2n1CCN1CCOCC1)c1cccc([N+](=O)[O-])c1`: the residual activity in [19] was determined as 87%; in [7], 114%; in [10], 101%; in assay [11] it was 74%; in [18] it was 102%; in assay [15] it was 38%. Moreover, the residual activity stood at 29% in assay [16] and 36% in assay [17].
Regarding `COc1cc2c(cc1OC)-c1n[nH]c(Nc3cccc(F)c3)c1C2`, the residual activity was 111% in [5]; 67% in [6]; 117% in assay [7]; 101% in assay [20]; 100% in [8]; 82% in assay [9]. For the same compound, the residual activity in assay [11] turned out to be 59%; in [18], 20%; in assay [12], 4%; in [15], 47%; in assay [16] it was 5%.
In the case of `Fc1ccc(-c2nc3n(c2-c2ccncc2)CCS3)cc1`, the residual activity in assay [1] came out at 137%; in assay [12], 97%; in assay [15], 98%; in [16], 82%; in [17], 89%.
With `COc1cc2ncnc(Nc3cccc(Cl)c3)c2cc1OC`, the residual activity in assay [2] was 32%; in assay [3], 101%; in [4], 66%; in [5], 104%; in [6] it was 74%; in assay [8], 113%. Moreover, the residual activity worked out at 105% in assay [9]; 119% in assay [10]; 86% in assay [11]; 52% in [18]; 12% in assay [12]; 60% in assay [13]. For the same compound, the residual activity in assay [14] was determined as 16%; in assay [15] it was 111%; in [16], 52%; in assay [17] it was 47%.
In the case of `O=S(=O)(c1cccc2cnccc12)N1CCCNCC1`, the residual activity in assay [2] turned out to be 81%.

Usually residual activity stands for the signal under treatment as a percentage of the control signal.
